Results on six molecules are retold here after PubChem BioAssay (NCATS).

Structures are written as SMILES. Unmarked numbers belong to inactive results. Records with an inconclusive call do not appear. Calls of active or inactive are those of the source. Unless noted, calls come from the whole dose curve; as a rule, active = well fitted curve in the direction sought with a large enough effect; inconclusive = small, poorly fitted or top-dose-only effect, or another doubt; inactive = no such curve, though single readings can be large; an effect the other way counts as inactive or inconclusive. A value given as a limit tells only on which side of the number the result lay.

A short description of assay [1]: AP1 Signaling Pathway (AID 357; active = well fitted curve in either direction with a large enough effect, not every such curve was filed as active; note: % is set by controls: 0 for no effect and ±100 for the full control effect). Particulars: ME-180 AP-1-bla reporter, EGF-induced, beta-lactamase ratio, 5 h; at 17.2 µM (top of the series) unless noted. The gist of the method: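 Cells are seeded overnight, exposed to compound titrations and an EC50 level of EGF for 5 hours at 37 °C, then loaded with CCF4 dye for 2.5 hours. Beta-lactamase activity under the AP-1 element is read as a blue/green ratio.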

In assay [2] the target is Cytochrome P450 1A2 (Homo sapiens) (UniProt P05177). Kind of assay: p450-cyp1a2 (AID 410; calls by dose curve; note: potency is the fitted concentration of half-maximal effect;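 for activity change, negative = inhibition: -100% = full effect of reference inhibitor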). The gist of the method:
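O-Demethylation of luciferin 6' methyl ether by human CYP1A2 is monitored as luciferase luminescence. Substrate sits at Km (100uM); enzyme is 20nM. Values are scaled to 57 uM furafylline as maximal inhibition.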

Assay [3] is described as follows: Stat Signaling Pathway (AID 446; active = well fitted curve in either direction with a large enough effect, not every such curve was filed as active;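 note: ME-180 cervical cancer cells given 40 pM IL-6 alongside compound; SIE-controlled beta-lactamase reporter measured as 460/530 nm FRET emission ratio; % is set by controls: 0 for no effect and ±100 for the full control effect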). Particulars: ME-180 SIE beta-lactamase reporter, IL-6 stimulated, 5 h; at 17.2 µM (top of the series) unless noted. The gist of the method: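 Normalization used AC90 stimulation (300 pM IL-6) and AC90 inhibition (125 nM pan-JAK inhibitor at 40 pM IL-6). The underlying signal is SIE-driven beta-lactamase in ME-180 cells after 5 h IL-6 exposure with compound.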

The target in assay [4] is Glucocorticoid receptor (Homo sapiens) (UniProt P04150). Kind of assay: GR-GFP Redistribution (AID 450;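 active = compounds whose dose series gives a full or clear partial fitted curve of increased nuclear translocation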; note: potency is the fitted concentration of half-maximal effect).
Assay [5] shares this target. In words: GR-EFC Redistribution (AID 451; calls by dose curve; note: potency is the fitted concentration of half-maximal effect). Particulars: CHO-K1 GR-EFC translocation, beta-gal luminescence, 2 h. The gist of the method:
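CHO-K1 cells expressing nuclear EA and GR-ED fragments of b-gal; compounds titrated up to 46 uM final, 2 h at 37 C. GR nuclear translocation read as complemented b-gal luminescence after 1 h RT detection.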

Assay [6] addresses Mitogen-activated protein kinase 10 (Mus musculus) (UniProt Q61831). In words: JNK3 AlphaScreen Assay (AID 530; active = well fitted curve in either direction with a large enough effect, not every such curve was filed as active;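 note: kinase came from lysate of stimulated human HepG2 cells; signal reports phosphorylation of biotinylated GST-cJun 1-79 at Ser73 with 10 µM ATP; % is set by controls: 0 for no effect and ±100 for the full control effect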). The gist of the method:
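Activity was read by AlphaScreen after JNK3-containing HepG2 lysate (cytokine pre-activated) phosphorylated biotinylated GST-cJun with 10 uM ATP at room temperature. Phospho-Ser73 cJun antibody with Protein-A acceptor beads provided detection.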
Background: Alpha assays give light when donor and acceptor beads are brought close together.

For assay [7], the target named is Cytochrome P450 3A4 (Homo sapiens) (UniProt P08684). Kind of assay: qHTS Assay for Activators of Cytochrome P450 3A4 (AID 885). Note: nearly all actives have a fitted effect of over 65% in size. Note: potency is the fitted concentration of half-maximal effect. The gist of the method: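 Human CYP3A4 dealkylates Luciferin-PPXE to luciferin, which luciferase detection converts to light. Substrate was at its KM (25uM), buffer 200mM KPO4, reaction 60 min at RT.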
Assay [8] in a line: qHTS Assay for Identification of Small Molecule Agonists for Thrombopoietin (TPO) Signaling Pathway (AID 917). Note: % is set by controls: 0 for no effect and ±100 for the full control effect. The gist of the method:
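Stimulation at the TPO EC50 (26 pM final) was used to detect activators. Ba/F3 mouse cells bearing human TPO receptor and a luciferase reporter under the Glycoprotein IIb promoter were exposed to compounds for 24 hrs at 37 C.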
For orientation: In qHTS, concentration-response curves come from the screen itself.

Assay [9] concerns the target Muscarinic acetylcholine receptor M1 (Rattus norvegicus) (UniProt P08482). Kind of assay: qHTS Assay for Antagonists of Acetylcholine Muscarinic M1 Receptor: Measurement of IP-One Response (AID 944). Note: nearly all actives have a fitted effect of over 75% in size. Note: potency is the fitted concentration of half-maximal effect. The gist of the method:
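Antagonist mode with rat M1 receptor transfected into CHO cells. Compound is added first for 10 min, carbachol at its EC80 follows for 30 min, and lysis reagents then allow TR-FRET detection of accumulated IP1.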

Assay [10] has as its target Pyruvate kinase (Leishmania mexicana) (UniProt Q27686). In words: qHTS Validation Assay for Inhibitors of Leishmania Mexicana Pyruvate Kinase (AID 945).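 Note: 0% = DMSO only neutral control wells.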 The gist of the method: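 LmPYK E451W 0.2 nM; 0.5 mM PEP, 0.1 mM ADP, 7 mM MgCl2, 50 mM KCl, imidazole pH 7.2, 0.01% Tween 20, 0.05% BSA; 1 h RT; PKLight luminescence; DMSO-normalized.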
Assay [11] deals with Pyruvate kinase PKM (Homo sapiens) (UniProt P14618). Kind of assay: qHTS Assay for Activators of Human Muscle Pyruvate Kinase (AID 954; active = well fitted curve in the direction sought with a large enough effect, not every such curve was filed as active;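 note: 0% = uninhibited enzyme and -100% = no enzyme or full thiadiazolimine inhibition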). The gist of the method: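 Compound pinned into substrate mix (0.5 mM PEP, 0.1 mM ADP), then 0.1 nM PKM2 added; 1 h, RT. Stop/detection luciferase reagent added, luminescence read. Normalized to no-inhibition and no-enzyme or reference-inhibitor controls.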

For assay [12], the target named is Alpha-galactosidase A (Homo sapiens) (UniProt P06280). In words: Counterscreen for Glucocerebrosidase Inhibitors: qHTS Assay for Human alpha-Galactosidase at pH 4.5 (AID 992). Note: 0% is about no effect. The gist of the method: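 Steps: enzyme (2 nM final), then compound across 0.7 nM to 77 uM, then 80 uM fluorogenic galactopyranoside substrate; incubate 20 min at room temperature; quench at pH 10; measure fluorescence at 365/440 nm.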
In general terms: The purpose of a counterscreen is to sort out artefacts and off-target activity.

For assay [13], the target named is alpha-glucosidase (Oryza sativa, rice) (UniProt Q653V4). In words: Counterscreen for Glucocerebrosidase Inhibitors: qHTS Assay for Rice alpha-Glucosidase at pH 5.0 (AID 997).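 Note: 0% = full activity with enzyme and -100% = basal without enzyme.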 The gist of the method:
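Endpoint fluorogenic assay at pH 5.0: compounds (0.7 nM to 77 uM) titrated against 4 nM rice enzyme and 400 uM 4-MU-alpha-glucoside for 20 min at room temperature; NaOH/glycine stop, read ex 365/em 440 nm, Hill-fitted AC50.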

In assay [14] the target is 3',5'-cyclic-AMP phosphodiesterase 4B (Homo sapiens) (UniProt Q07343). In words: qHTS Assay for Inhibitors of PDE-IV (AID 607; active = well fitted activation curve with a large enough effect in the main read-out, with a control signal flat, not every such curve was filed as active; note: % of control where 0% means no effect). The gist of the method:
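HEK293 ACTOne cells with CNG channel (1000/well), endogenous PDE4; membrane potential dye, compounds up to 22.9 uM final. Fluorescence Ex 535/Em 590; RO 20-1724 (100 uM final) as reference.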

Assay [15] concerns the target Guanine nucleotide-binding protein G(i) subunit alpha-1 (Homo sapiens) (UniProt P63096). Kind of assay: qHTS Assay for Inhibitors of RGS12 GoLoco Motif Activity (Green Fluorophore) (AID 879).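 Note: 0% = labeled peptide with Gαi1 and full inhibition = labeled peptide alone without protein; negative values mean loss of peptide binding seen as reduced polarization.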 The gist of the method:
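A drop in FITC polarization marked displacement of the FITC-tagged RGS12 GoLoco peptide (10 nM) from Gαi1 (50 nM). Compounds were incubated 10 min at room temperature in Tris pH 7.5 buffer containing 150 mM NaCl, 0.1 mM GDP and 0.05% NP40; unlabeled peptide titration served as control.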

The target in assay [16] is Cytochrome P450 3A4 (Homo sapiens) (UniProt P08684). Kind of assay: qHTS Assay for Inhibitors and Substrates of Cytochrome P450 3A4 (AID 884). Note: % is set by controls: 0 for no effect and ±100 for the full control effect; nearly all actives have a fitted effect of over 50% in size. The gist of the method: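 Luminescent readout of luciferin produced by CYP3A4 (20 nM) dealkylation of Luciferin-PPXE, 25 uM (its KM). NADPH-driven reaction ran 60 min at RT after 10 min compound preincubation; data scaled to 57 uM ketoconazole as 100% inhibition.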

The target in assay [17] is Cytochrome P450 2D6 (Homo sapiens) (UniProt P10635). Kind of assay: qHTS Assay for Inhibitors and Substrates of Cytochrome P450 2D6 (AID 891). Note: potency is the fitted concentration of half-maximal effect; nearly all actives have a fitted effect of over 60% in size. The gist of the method:
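Luminescent read-out of luciferin formed by 5 nM human CYP2D6 demethylating 30 uM Luciferin-ME EGE (Km level) over 60 min at room temperature after NADPH regeneration addition. Data normalized to full inhibition by 1.43 uM quinidine.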

The nature of assay [18]: NFAT Signaling Pathway (AID 444; active = well fitted curve in either direction with a large enough effect, not every such curve was filed as active). Particulars: Jurkat NFAT-bla M1, carbachol, beta-lactamase ratio, 5 h; at 17.2 µM (top of the series) unless noted. The gist of the method: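 Jurkat cells with NFAT-driven β-lactamase reporter and co-expressed M1 receptor, stimulated with carbachol (final 1 uM, ~EC50), compound titration, 5 h at 37 °C. CCF4 loaded 1 h at RT; 460/530 nm ratio gave %activity and AC50.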

Assay [19] is described as follows: qHTS Assay for Identification of Small Molecule Agonists for Hypoxia Response Element Signaling Pathway (AID 914; active = well fitted activation curve with a large enough effect in the signal ratio, with a control signal flat, not every such curve was filed as active; the % refers to the signal ratio; note: % of control where 0% means no effect). To be noted: ME-180 (cervical carcinoma) HRE-bla reporter, beta-lactamase ratio, CoCl2, 17 h; activation: hits give high values. The gist of the method:
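ME-180 cells carrying an HRE-driven beta-lactamase reporter were treated with compounds in a titration series plus an EC50 level of CoCl2 for 17 h at 37 degrees Celsius; CCF4 readout as the 460nm/530nm ratio gave AC50 values.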

Sequence of Cytochrome P450 1A2 (Homo sapiens) (P05177 whole entry, looked up): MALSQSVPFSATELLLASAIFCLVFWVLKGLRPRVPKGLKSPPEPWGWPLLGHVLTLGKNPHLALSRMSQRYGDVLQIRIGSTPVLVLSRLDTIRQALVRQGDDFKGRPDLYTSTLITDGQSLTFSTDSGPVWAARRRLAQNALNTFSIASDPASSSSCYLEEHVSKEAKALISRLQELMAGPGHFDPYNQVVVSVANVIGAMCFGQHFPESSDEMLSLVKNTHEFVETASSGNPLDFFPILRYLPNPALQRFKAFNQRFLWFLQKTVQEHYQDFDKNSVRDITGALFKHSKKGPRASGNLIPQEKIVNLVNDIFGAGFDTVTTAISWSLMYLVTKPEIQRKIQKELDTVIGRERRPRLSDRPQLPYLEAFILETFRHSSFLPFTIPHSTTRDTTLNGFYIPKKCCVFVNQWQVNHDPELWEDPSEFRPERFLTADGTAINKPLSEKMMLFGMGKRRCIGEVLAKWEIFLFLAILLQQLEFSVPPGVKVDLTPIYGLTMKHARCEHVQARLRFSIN
Sequence of Pyruvate kinase (Leishmania mexicana) (Q27686 2-499 E452W): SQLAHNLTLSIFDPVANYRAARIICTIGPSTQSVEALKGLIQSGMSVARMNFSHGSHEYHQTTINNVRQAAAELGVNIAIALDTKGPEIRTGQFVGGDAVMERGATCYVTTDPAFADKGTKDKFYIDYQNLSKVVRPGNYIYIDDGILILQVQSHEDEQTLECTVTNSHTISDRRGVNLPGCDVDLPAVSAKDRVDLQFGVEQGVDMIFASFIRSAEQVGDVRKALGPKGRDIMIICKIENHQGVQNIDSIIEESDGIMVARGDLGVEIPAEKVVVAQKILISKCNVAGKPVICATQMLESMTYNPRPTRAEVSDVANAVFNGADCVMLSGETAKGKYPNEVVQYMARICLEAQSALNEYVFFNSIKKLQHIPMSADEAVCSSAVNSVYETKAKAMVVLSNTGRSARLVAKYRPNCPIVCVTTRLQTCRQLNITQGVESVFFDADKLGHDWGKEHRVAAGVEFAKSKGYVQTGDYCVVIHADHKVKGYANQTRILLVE
Sequence of Alpha-galactosidase A (Homo sapiens) (P06280 whole entry, looked up): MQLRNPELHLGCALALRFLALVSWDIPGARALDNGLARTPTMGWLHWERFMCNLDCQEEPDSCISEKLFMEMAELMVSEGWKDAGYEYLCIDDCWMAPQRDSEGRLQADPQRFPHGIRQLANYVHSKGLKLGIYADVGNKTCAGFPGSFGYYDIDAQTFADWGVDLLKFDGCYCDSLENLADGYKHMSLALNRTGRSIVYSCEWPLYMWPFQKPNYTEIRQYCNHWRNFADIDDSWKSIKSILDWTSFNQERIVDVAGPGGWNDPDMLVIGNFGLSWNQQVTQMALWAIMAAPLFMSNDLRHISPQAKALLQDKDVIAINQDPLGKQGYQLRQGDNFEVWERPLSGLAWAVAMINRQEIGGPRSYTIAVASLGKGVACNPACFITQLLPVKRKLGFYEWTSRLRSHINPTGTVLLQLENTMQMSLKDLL
Sequence of Cytochrome P450 3A4 (Homo sapiens) (P08684 whole entry, looked up): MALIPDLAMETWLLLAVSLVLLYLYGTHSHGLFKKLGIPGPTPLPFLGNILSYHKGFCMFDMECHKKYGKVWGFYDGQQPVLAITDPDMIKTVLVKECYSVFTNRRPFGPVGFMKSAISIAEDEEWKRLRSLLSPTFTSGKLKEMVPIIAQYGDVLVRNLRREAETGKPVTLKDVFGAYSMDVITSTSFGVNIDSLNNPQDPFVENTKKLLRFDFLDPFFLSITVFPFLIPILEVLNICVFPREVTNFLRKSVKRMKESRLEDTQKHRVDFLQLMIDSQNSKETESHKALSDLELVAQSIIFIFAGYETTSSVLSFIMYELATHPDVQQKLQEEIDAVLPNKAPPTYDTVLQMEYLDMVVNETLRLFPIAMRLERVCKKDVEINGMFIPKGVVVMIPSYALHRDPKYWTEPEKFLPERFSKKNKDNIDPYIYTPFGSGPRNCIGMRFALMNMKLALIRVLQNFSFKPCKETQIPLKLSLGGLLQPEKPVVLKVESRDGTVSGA
Sequence of Glucocorticoid receptor (Homo sapiens) (P04150 whole entry, looked up): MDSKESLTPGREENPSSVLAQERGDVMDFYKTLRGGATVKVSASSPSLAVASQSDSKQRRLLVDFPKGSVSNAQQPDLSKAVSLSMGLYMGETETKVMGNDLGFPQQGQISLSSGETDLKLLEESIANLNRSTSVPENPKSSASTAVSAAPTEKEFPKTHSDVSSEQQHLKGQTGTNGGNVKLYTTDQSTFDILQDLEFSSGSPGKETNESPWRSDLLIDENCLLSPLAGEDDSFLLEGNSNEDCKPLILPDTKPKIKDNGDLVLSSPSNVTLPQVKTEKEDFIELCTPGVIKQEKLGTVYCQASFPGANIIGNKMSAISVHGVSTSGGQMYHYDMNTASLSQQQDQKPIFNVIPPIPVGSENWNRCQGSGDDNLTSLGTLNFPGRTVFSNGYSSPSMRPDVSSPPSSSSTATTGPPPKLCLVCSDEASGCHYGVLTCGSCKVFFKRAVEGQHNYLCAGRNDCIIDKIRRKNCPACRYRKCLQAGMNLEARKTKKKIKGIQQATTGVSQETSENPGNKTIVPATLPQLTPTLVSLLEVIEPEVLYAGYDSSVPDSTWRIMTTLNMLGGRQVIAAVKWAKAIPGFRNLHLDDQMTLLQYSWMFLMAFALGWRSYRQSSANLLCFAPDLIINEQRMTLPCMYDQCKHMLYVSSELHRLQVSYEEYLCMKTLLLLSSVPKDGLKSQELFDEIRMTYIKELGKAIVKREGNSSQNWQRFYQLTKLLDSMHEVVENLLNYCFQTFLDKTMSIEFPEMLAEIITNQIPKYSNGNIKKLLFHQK
Sequence of 3',5'-cyclic-AMP phosphodiesterase 4B (Homo sapiens) (Q07343 whole entry, looked up): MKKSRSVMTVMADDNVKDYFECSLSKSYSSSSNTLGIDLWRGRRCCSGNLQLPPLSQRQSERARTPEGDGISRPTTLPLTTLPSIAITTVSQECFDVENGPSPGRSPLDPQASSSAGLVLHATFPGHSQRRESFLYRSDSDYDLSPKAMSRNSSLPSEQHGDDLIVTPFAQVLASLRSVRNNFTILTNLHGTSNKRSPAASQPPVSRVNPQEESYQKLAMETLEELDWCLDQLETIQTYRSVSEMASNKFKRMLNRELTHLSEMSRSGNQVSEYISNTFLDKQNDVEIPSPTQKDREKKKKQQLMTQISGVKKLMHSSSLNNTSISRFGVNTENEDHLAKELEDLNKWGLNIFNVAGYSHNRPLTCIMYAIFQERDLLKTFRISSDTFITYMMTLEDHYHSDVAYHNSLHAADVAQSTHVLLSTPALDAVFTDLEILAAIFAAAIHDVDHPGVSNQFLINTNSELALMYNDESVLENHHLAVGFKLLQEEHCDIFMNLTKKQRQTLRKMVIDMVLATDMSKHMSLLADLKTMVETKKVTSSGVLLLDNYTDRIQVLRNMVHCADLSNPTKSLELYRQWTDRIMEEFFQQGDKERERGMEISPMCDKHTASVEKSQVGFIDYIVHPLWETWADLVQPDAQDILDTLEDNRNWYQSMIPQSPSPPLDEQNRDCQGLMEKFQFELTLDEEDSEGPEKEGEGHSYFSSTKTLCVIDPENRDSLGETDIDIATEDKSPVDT
Sequence of Pyruvate kinase PKM (Homo sapiens) (P14618 whole entry, looked up): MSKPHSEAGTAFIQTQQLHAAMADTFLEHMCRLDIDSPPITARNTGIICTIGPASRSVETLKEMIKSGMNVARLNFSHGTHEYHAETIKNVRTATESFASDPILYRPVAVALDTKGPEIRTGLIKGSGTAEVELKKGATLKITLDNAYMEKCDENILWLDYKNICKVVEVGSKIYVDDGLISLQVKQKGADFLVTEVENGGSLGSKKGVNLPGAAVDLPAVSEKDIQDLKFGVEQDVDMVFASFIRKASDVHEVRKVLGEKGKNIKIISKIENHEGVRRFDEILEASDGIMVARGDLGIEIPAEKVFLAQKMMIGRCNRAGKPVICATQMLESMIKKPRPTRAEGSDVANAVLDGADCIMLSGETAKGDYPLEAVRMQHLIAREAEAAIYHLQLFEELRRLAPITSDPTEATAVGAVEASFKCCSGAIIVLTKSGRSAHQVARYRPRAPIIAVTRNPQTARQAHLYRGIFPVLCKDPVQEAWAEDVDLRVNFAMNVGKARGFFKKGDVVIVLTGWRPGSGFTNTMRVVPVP
Sequence of Muscarinic acetylcholine receptor M1 (Rattus norvegicus) (P08482 whole entry, looked up): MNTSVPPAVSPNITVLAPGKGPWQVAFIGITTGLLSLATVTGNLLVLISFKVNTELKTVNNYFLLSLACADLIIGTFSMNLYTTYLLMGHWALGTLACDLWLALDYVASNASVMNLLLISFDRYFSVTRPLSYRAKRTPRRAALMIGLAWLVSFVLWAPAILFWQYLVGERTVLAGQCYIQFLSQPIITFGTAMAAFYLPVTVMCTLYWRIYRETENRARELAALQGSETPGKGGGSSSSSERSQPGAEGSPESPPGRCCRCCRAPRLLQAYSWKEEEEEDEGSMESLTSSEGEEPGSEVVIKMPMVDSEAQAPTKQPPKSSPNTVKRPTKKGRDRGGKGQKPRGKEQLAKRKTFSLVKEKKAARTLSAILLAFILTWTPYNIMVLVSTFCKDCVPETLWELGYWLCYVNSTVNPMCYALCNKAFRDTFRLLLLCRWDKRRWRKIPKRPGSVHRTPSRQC
Sequence of Guanine nucleotide-binding protein G(i) subunit alpha-1 (Homo sapiens) (P63096 whole entry, looked up): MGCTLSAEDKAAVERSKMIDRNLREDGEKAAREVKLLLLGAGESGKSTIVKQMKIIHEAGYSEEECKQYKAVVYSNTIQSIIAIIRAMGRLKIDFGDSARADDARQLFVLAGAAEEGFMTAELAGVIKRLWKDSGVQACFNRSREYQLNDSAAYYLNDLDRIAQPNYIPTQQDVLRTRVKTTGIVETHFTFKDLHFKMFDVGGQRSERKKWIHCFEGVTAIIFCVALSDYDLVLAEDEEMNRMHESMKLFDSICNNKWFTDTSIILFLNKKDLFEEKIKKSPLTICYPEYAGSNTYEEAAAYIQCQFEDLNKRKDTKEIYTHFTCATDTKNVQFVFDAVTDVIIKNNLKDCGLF

Take `O=C1[C@@H]2C=CC=CC2=NC(=S)N1CCN1CCC(=C(c2ccc(F)cc2)c2ccc(F)cc2)CC1`: the activity change, negative = inhibition in assay [1] is 26.4% [at 38 µM]. Further, the Potency result in [2], in [6], in assay [7], in assay [8], in assay [9] and in [10] was “inactive” in each case. In assay [3], the activity, negative = inhibition is 6.96% [at 38 µM]. The Potency in assay [4] and in assay [5] was over 46 µM each time. The outcome in [11], in [12] and in assay [13] was inactive.

With `CC1CCN(CC[C@@H]2CCCN2S(=O)(=O)c2cccc(O)c2)CC1`, the activity change, negative = inhibition in assay [1] is 2.33% [at 38 µM]. Further, the Potency entry in assay [2], in [14], in assay [7], in assay [8] and in assay [10] was “inactive” in each case. Further, the activity, negative = inhibition in assay [3] was -6.42% [at 38 µM]. Besides, the Potency is over 46 µM in [4], over 46 µM in assay [5] and 14.1 µM (active) in [9]. The call in [15], in assay [11], in assay [12] and in assay [13] was inactive.

For the molecule `CCCN(CCc1ccccc1)[C@H]1CCc2c(O)cccc2C1`, in assay [1], the activity change, negative = inhibition was 9.86% [at 38 µM]. Also, the Potency is 12.6 µM (active) in assay [2]; over 46 µM in [4]; over 46 µM in assay [5]; 12.6 µM (active) in assay [7]; 0.501 µM (active) in assay [17]; 2.82 µM (active) in assay [9]. Also, the activity, negative = inhibition in assay [3] is -8.8% [at 38 µM]. Also, the Potency entry in assay [6], in assay [16] and in assay [10] was “inactive” in each case. Also, the outcome in assay [15], in assay [11], in assay [12] and in assay [13] was inactive.

For `N#Cc1ccc(OC(=O)c2ccc(N=C(N)N)cc2)cc1`, the activity change, negative = inhibition is -0.971% [at 7.69 µM] in assay [1] and 1.07% [at 11.4 µM] in assay [6]. Moreover, the Potency in assay [2] is 2.51 µM (active). In addition, in [3], the activity, negative = inhibition is -5.61% [at 7.69 µM]. For the same molecule, the Potency result in assay [14] was “inactive”.

With `CO[C@H]1C=CO[C@@]2(C)Oc3c(C)c(O)c4c(O)c(c(C=NN5CCN(C)CC5)c(O)c4c3C2=O)NC(=O)C(C)=CC=C[C@H](C)[C@H](O)[C@@H](C)[C@@H](O)[C@@H](C)[C@H](OC(C)=O)[C@@H]1C`, the figures for the activity change, negative = inhibition in [1] and in assay [18] were -3.11% and 18.4%, respectively. The activity, negative = inhibition in [3] was 1.14%.

Consider `Cc1cc(-c2cc(C)c(O)c(C(C)(C)C)c2)cc(C(C)(C)C)c1O`, for which the results for the activity change, negative = inhibition in assay [1] and in assay [6] were -0.717% [at 7.69 µM] and -3.71% [at 11.4 µM], respectively. For the same molecule, the Potency in [2] is 0.631 µM (active); in assay [4] it was over 46 µM; in assay [5] it was over 9.22 µM. Moreover, in [3], the activity, negative = inhibition is 14.1% [at 7.69 µM]. In addition, the Potency entry in assay [14] was “inactive”. Also, the activation in assay [19] was -9.94%.
